According to the antibiotic and cytotoxicity screens of Wong et al. (2023):
Hit rate of the full screen: of about 39,000 compounds, about 3,300 (8.5%) were called active. This excerpt belongs to a sample that is enriched for actives.

These molecules were tested on HepG2 (assay: cytotoxicity call (relative viability < 0.9)). Conditions: 10 µM.

| Structure (SMILES) | cytotoxicity call |
| --- | --- |
| O=C(C[C@@H]1CC[C@@H]2[C@H](COC[C@H](O)CN2C(=O)Nc2ccc(Cl)c(Cl)c2)O1)NCc1ccc(Cl)c(Cl)c1 | inactive |
| Cc1ccc(S(=O)(=O)Nc2ccc3c(c2)C(=O)N([C@H](C)CO)C[C@H](C)[C@@H](CN(C)C(=O)Nc2ccc(C(F)(F)F)cc2)OCCCC[C@H](C)O3)cc1 | inactive |
| C[C@H](CO)N1C[C@H](C)[C@@H](CN(C)CC2CCCCC2)OCCCC[C@H](C)Oc2ccc(NC(=O)Cc3ccccc3)cc2C1=O | inactive |
| C[C@H]1CCCCO[C@@H](CN(C)C(=O)Nc2cccc3ccccc23)[C@@H](C)CN([C@@H](C)CO)C(=O)c2cc(NS(=O)(=O)c3ccccc3)ccc2O1 | inactive |
| COc1ccc([C@@H]2CC=CC[C@@H](C)Oc3ccccc3C(=O)N(C)[C@H](Cc3ccccc3)C(=O)N2)c(OC)c1 | inactive |
| C[C@@H]1CN([C@@H](C)CO)C(=O)c2cc(NS(=O)(=O)c3ccccc3)ccc2O[C@@H](C)CCCCO[C@@H]1CN(C)C(=O)Nc1cccc2ccccc12 | inactive |
| COc1ccc(NC(=O)N(C)C[C@H]2OCCCC[C@H](C)Oc3ccc(NC(=O)Nc4ccccc4)cc3C(=O)N([C@H](C)CO)C[C@@H]2C)cc1 | inactive |
| C[C@H]1CN([C@@H](C)CO)C(=O)c2c(c3ccccc3n2C)-c2ccccc2CO[C@@H]1CN(C)CC1CCCCC1 | active |
| C[C@H](CO)N1C[C@H](C)[C@@H](CN(C)Cc2ccc(-c3ccccc3)cc2)Oc2c(NC(=O)c3ccncc3)cccc2C1=O | active |
| C[C@@H]1CN([C@H](C)CO)C(=O)c2cc(NC(=O)CCC(F)(F)F)ccc2O[C@@H](C)CCCCO[C@H]1CN(C)C(=O)Nc1cccc2ccccc12 | active |
| O=C(C1=C[C@H](c2csc3ccccc23)C[C@H](OCc2ccc(CO)cc2)O1)N1CCN(Cc2ccc3c(c2)OCO3)CC1 | inactive |
| C[C@H](CO)N1C[C@H](C)[C@@H](CN(C)Cc2ccc(C(F)(F)F)cc2)OCCCC[C@H](C)Oc2ccc(NC(=O)CCC(F)(F)F)cc2C1=O | inactive |
| C[C@@H]1CN([C@@H](C)CO)C(=O)c2cc(N(C)C)ccc2O[C@@H](C)CCCCO[C@H]1CN(C)C(=O)Nc1cccc2ccccc12 | inactive |
| C[C@@H]1CCCCO[C@@H](CN(C)S(=O)(=O)c2ccc(F)cc2)[C@H](C)CN([C@@H](C)CO)C(=O)c2cc(NC(=O)C3CCCCC3)ccc2O1 | inactive |
| C[C@@H]1CCCCO[C@H](CN(C)C(=O)Nc2ccc(F)cc2)[C@H](C)CN([C@@H](C)CO)C(=O)c2cc(NS(=O)(=O)c3ccc(Cl)cc3)ccc2O1 | inactive |
